From PubChem
Sampled rows, rich in hits. Any-hit rate of the full collection: about 8.1%.
NOMO-1 viab – STK33 inhibitor candidate reducing NOMO-1 cell viability; NOMO-1 AML viability, CellTiter-Glo luminescence, 72 h; inhibition, % (no concentration beside the values); AID 2330; hit rate 7.5% among 37,000; in the data active = inhibition above about 80%; inconclusive = no clear call, values can overlap the other calls
PD-1 reverse act – reversal of PD-1 mediated T-cell inhibition. primary human CD4 T cells, PD-L1 beads, CellTiter-Glo 96 h. activation, % (no concentration beside the values). 29,000 tested, under 10 active; call rule not given here
MITF inhib – blocks MITF activity. inhibition, % (no concentration beside the values). TRPM1 promoter luciferase, luminescence, 24 h. hit rate 0.28% among 37,000; in the data active = inhibition above about 85%; inconclusive = no clear call, values can overlap the other calls; inactive = below about 68%;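 also: human melanocyte line stably carrying TRPM1 promoter luciferase reporter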
Hedgehog inh – blocks Sonic Hedgehog signaling. inhibition, % (concentration not given with the values). hit rate 2.1% among 22,000. AID 2313. Shh-LIGHT2 Gli-luciferase reporter, 30 h;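 active = mean inhibition across valid replicates above about 65%, limit read from the data; inconclusive = mean under the limit, yet half or more replicates past it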;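 also: pathway switched on by Shh-conditioned medium diluted 1 in 25 in low serum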
Each line names hits and unclear results; the compound was inactive in the other large screens.

CSc1sc(C(=O)/C=C/N(C)C)c(-c2ccccc2)c1C#N	none
COc1cc(S(=O)(=O)n2cnc3ccccc32)c(OC)cc1Cl	NOMO-1 viab 84 (no result: PD-1 reverse act, Hedgehog inh)
CCNc1nc(SCC(N)=O)nc(N2CCOCC2)n1	none (no result: PD-1 reverse act, Hedgehog inh)
C[C@@H]1CN([C@H](C)CO)C(=O)c2cc(NC(=O)Nc3cccc4ccccc34)ccc2O[C@H]1CN(C)Cc1ccc(C(=O)Nc2ccccc2N)cc1	none (no result: Hedgehog inh)
C[C@H]1CN([C@@H](C)CO)C(=O)Cc2cc(NS(=O)(=O)c3ccc(Cl)cc3)ccc2O[C@H]1CN(C)Cc1ccc(Oc2ccccc2)cc1	none (no result: PD-1 reverse act)
C[C@@H]1CN([C@H](C)CO)C(=O)Cc2cc(NC(=O)Nc3cccc4ccccc34)ccc2O[C@@H]1CN(C)Cc1ccc2c(c1)OCO2	NOMO-1 viab 116
CCOC(=O)c1c(NC(=O)CSc2nc3ccccc3c(=O)[nH]2)sc2c1CCCC2	NOMO-1 viab 107 (no result: Hedgehog inh)
COc1ccc(CNCc2cccc(OC)c2)cc1	none
COc1ccccc1NC(=O)c1ccc(C(C)(C)C)cc1	none
Cn1c2ccccc2c2nnc(SCC(=O)Nc3ccc(Cl)cc3)nc21	none (no result: Hedgehog inh)
C[C@@H]1CN([C@H](C)CO)C(=O)c2cc(NC(=O)Nc3ccccc3)ccc2O[C@@H]1CN(C)C(=O)Nc1ccc(C(F)(F)F)cc1	NOMO-1 viab 87
O=C(CCSc1nnc(-c2cccc([N+](=O)[O-])c2)o1)Nc1ccc(Br)cc1	none (no result: PD-1 reverse act, Hedgehog inh)
C[C@@H]1CN([C@H](C)CO)C(=O)Cc2cc(NC(=O)Nc3ccc(C(F)(F)F)cc3)ccc2O[C@@H]1CN(C)Cc1ccc(C(F)(F)F)cc1	NOMO-1 viab 120.2
COc1ccc(N(C(=O)c2ccccc2)S(=O)(=O)c2cc(OC)ccc2OC)cc1	none (no result: Hedgehog inh)
COc1ccc(NC(=O)Nc2cccc3c2O[C@@H](CN(C)Cc2ccc4c(c2)OCO4)[C@H](C)CN([C@@H](C)CO)C3=O)cc1	NOMO-1 viab 115
Cc1[nH]n2c(=O)c3c(nc2c1-c1ccccc1)CCC3	NOMO-1 viab 106
C[C@@H]1CN([C@@H](C)CO)C(=O)Cc2cc(NC(=O)Nc3cccc4ccccc34)ccc2O[C@@H]1CN(C)Cc1ccc2c(c1)OCO2	NOMO-1 viab 97
Cn1c2ccccc2c2c3c(c4c5ccccc5n(CCC#N)c4c21)CNC3=O	NOMO-1 viab 140
O=C(COc1ccc(Cl)cc1)Nc1ccc2nn(-c3ccc(F)cc3)nc2c1	none (no result: Hedgehog inh)
COC(=O)c1cc(NC(=O)CN(c2cc(Cl)c(Cl)cc2Cl)S(C)(=O)=O)ccc1Cl	NOMO-1 viab 133 (no result: Hedgehog inh)
O=C(/C=C/S(=O)(=O)c1ccc(Cl)cc1)c1ccc(F)cc1	NOMO-1 viab 120
COC(=O)c1cc(C)nc(Sc2ccccc2NC(=O)Nc2ccc(Cl)cc2)n1	NOMO-1 viab 108.7
O=C1CC(Sc2nnc(-c3ccccc3O)o2)C(=O)N1c1ccccc1 (stereo not given)	NOMO-1 viab 122 (no result: Hedgehog inh)
O=[n+]1cc(-c2ccccc2)n([O-])c2c1CCCC2	none
Cc1ccc(S(=O)(=O)N(C)C[C@H]2Oc3c(NC(=O)Nc4ccc5c(c4)OCO5)cccc3C(=O)N([C@H](C)CO)C[C@H]2C)cc1	none
C[C@@H]1CN([C@@H](C)CO)C(=O)c2cc(NC(=O)Nc3ccc(C(F)(F)F)cc3)ccc2O[C@H]1CN(C)S(=O)(=O)c1ccc(Cl)cc1	NOMO-1 viab 93
Cc1sc2ncnc(SCC(=O)Nc3ccc4c(c3)OCCO4)c2c1C	none (no result: Hedgehog inh)
COc1ccc(CN2C(=O)C(O)(CC(=O)c3ccc(Cl)s3)c3ccccc32)cc1OC (stereo not given)	NOMO-1 viab 109 (no result: PD-1 reverse act, Hedgehog inh)
C[C@@H]1CN([C@@H](C)CO)C(=O)Cc2cc(NS(=O)(=O)c3ccc(Cl)cc3)ccc2O[C@@H]1CN(C)Cc1ccccc1	NOMO-1 viab inconclusive
N#CC(=C(/N)Sc1ccccc1N)/C(C#N)=C(\N)Sc1ccccc1N	NOMO-1 viab 94 (no result: PD-1 reverse act)
Cc1ccc(S(=O)(=O)Nc2ccc3c(c2)C(=O)N([C@@H](C)CO)C[C@@H](C)[C@H](CN(C)Cc2ccc(Cl)c(Cl)c2)O3)cc1	NOMO-1 viab 88.7 (no result: Hedgehog inh)
COc1cc(-c2nc3sc4c(c3c(=O)[nH]2)CCCC4)cc(Br)c1OCC(=O)O	none (no result: PD-1 reverse act, Hedgehog inh)
COc1ccccc1C1CCN(S(=O)(=O)c2ccccc2Br)CC1	none (no result: Hedgehog inh)
C[C@H]1CN([C@@H](C)CO)C(=O)Cc2cc(NC(=O)C3CC3)ccc2O[C@H]1CN(C)Cc1ccc(C(=O)Nc2ccccc2N)cc1	NOMO-1 viab 128 (no result: Hedgehog inh)
COc1ccc(CN(C)C[C@H]2Oc3c(NC(=O)Nc4ccc(C(F)(F)F)cc4)cccc3C(=O)N([C@H](C)CO)C[C@@H]2C)cc1	NOMO-1 viab 94
C[C@H](CO)N1C[C@H](C)[C@H](CN(C)S(=O)(=O)c2ccc(F)cc2)Oc2ccc(NC(=O)Nc3ccc(C(F)(F)F)cc3)cc2CC1=O	NOMO-1 viab 119
CCN(CC)C(=S)CSc1nc(-c2ccccc2)cc(-c2ccco2)c1C#N	NOMO-1 viab 88
Cc1cc(C)nc(N(C#N)C(C(=O)c2ccccc2)c2ccccc2)n1 (stereo not given)	NOMO-1 viab 110 (no result: PD-1 reverse act, Hedgehog inh)
C[C@@H]1CN([C@@H](C)CO)C(=O)c2cccc(NC(=O)Nc3ccc4c(c3)OCO4)c2O[C@@H]1CN(C)Cc1ccc(C(=O)Nc2ccccc2N)cc1	NOMO-1 viab 142 (no result: Hedgehog inh)
O=c1onc(-c2cccc(Cl)c2)n1-c1ccccc1	none
CCC(C)S(=O)(=O)c1oc(-c2ccc(C)cc2)nc1S(=O)(=O)c1ccccc1 (stereo not given)	NOMO-1 viab 116 (no result: Hedgehog inh)
Cc1ccc(Cl)cc1NC(=O)C(C)n1cc([N+](=O)[O-])cn1 (stereo not given)	none (no result: PD-1 reverse act, Hedgehog inh)
Cc1cc(OCC(=O)Nc2ccc(O)c(-c3nc4ccccc4o3)c2)ccc1Cl	NOMO-1 viab 107 (no result: Hedgehog inh)
C[C@@H]1CN([C@H](C)CO)C(=O)c2cccc(NC(=O)Nc3ccc(F)cc3)c2O[C@H]1CN(C)Cc1ccc2c(c1)OCO2	NOMO-1 viab 97
Cc1cccc(C(=O)NN(c2ccccc2)c2ccccc2)c1	Hedgehog inh 95
C[C@@H]1CN([C@H](C)CO)C(=O)c2cc(NC(=O)Nc3ccc(C(F)(F)F)cc3)ccc2O[C@H]1CN(C)S(=O)(=O)c1ccccc1	none
CCC(Sc1nncn1C)C(=O)Nc1ccc([N+](=O)[O-])cc1 (stereo not given)	none (no result: Hedgehog inh)
C[C@@H]1CN([C@H](C)CO)C(=O)Cc2cc(NS(=O)(=O)c3ccccc3)ccc2O[C@H]1CN(C)CC1CCCCC1	none
Cc1ccc(C(=O)CC2(O)C(=O)N(Cc3cccc4ccccc34)c3ccccc32)cc1 (stereo not given)	none (no result: PD-1 reverse act, Hedgehog inh)
CC(=O)Nc1ccc(NC(=O)c2cccc(C(=O)OC(C)C)n2)cc1	NOMO-1 viab 107 (no result: Hedgehog inh)
C[C@@H]1CN([C@@H](C)CO)C(=O)c2cccc(NC(=O)Nc3ccc4c(c3)OCO4)c2O[C@H]1CN(C)S(=O)(=O)c1ccc(F)cc1	none (no result: PD-1 reverse act)
Cc1ccc(S(=O)(=O)N(C)CC(=O)Nc2ccccc2C(N)=O)cc1	none (no result: PD-1 reverse act, Hedgehog inh)
C[C@@H]1CN([C@@H](C)CO)C(=O)c2cccc(NC(=O)Nc3ccc(C(F)(F)F)cc3)c2O[C@@H]1CN(C)Cc1ccc(C(F)(F)F)cc1	NOMO-1 viab inconclusive
